Compound activity as filed in PubChem.
IP6K1 inh: blocks human inositol hexakisphosphate kinase 1; IP6K1 kinase, ADP-Glo luminescence, 2 h; hits give low values; activity change, % (series mostly up to about 58 µM); hit rate 0.81% among 140,000; AID 1645851; in the data active means activity change below about -25%; further: on the % scale 0 is the no-effect control and ±100 the full control effect
Target sequence (Q92551 whole entry, looked up): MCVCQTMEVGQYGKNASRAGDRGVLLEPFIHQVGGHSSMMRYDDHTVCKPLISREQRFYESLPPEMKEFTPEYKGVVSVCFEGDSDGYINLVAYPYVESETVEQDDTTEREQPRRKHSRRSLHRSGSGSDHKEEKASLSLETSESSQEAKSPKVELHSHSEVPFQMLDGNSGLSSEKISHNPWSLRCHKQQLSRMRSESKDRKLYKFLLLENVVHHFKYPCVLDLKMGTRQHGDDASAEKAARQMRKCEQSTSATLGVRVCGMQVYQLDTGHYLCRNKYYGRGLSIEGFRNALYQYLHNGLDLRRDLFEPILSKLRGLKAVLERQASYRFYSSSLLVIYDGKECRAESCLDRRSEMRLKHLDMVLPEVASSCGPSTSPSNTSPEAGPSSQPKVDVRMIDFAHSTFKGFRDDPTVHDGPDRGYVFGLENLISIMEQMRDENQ
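ADP-Glo luminescence measures ADP made by human IP6K1 during a 2 h RT reaction with ATP/IP6 (mix at 1.3 mM/130 uM); top library doses 57.5 and 19.1 uM final.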
KDM5B inhibitor: KDM5B demethylase inhibition; hit rate 2.6% among 220,000; KDM5B demethylase, FDH-coupled NADH fluorescence (FDH is formaldehyde dehydrogenase); Potency, µM (series often up to 57.7 µM), usual class: inhibitors; AID 1347165; further: potency means the concentration at half of the fitted maximal effect; 0% is about no effect; nearly all actives have a fitted effect of over 70% in size
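Inhibition is measured as reduced NADH fluorescence generation from FDH coupling to formaldehyde release. Truncated KDM5BΔAP at 200 nM final acts on H3K4me3 peptide (12.5 µM in substrate mix) in pH 7.5 HEPES buffer with Tween-20, 30 min, room temperature.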
HEK293 viab: cell viability loss counter-screen. HEK-293-SNCA-luc viability, GF-AFC fluorescence, 24 h. Potency, µM (highest dose often 57.1 µM), without a hit: at the highest dose activity change, negative = cytotoxicity, hits mostly cytotoxic. hit rate 0.12% among 150,000. AID 1671193;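 further: potency means the concentration at half of the fitted maximal effect; 0% = DMSO-treated cells and -100% = medium-only wells without cells; nearly all actives have a fitted effect of over 30% in size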
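HEK-293-SNCA-luc cells (1500/well) plated 24 h, then exposed 24 h to a dilution series; GF-AFC added 30 min at 37C, fluorescence 405/540 nm; normalised to medium-only and DMSO wells, Hill fit.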
SNCA expr inh: SNCA gene expression inhibition | HEK-293 SNCA-luciferase knock-in, luminescence, 24 h | Potency, µM (titrated, usually from 57.2 µM), for the others: at the top dose activity change, negative = inhibition, actives largely listed as inhibitors | hit rate 0.17% among 140,000 | AID 1671194;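 further: potency means the concentration at half of the fitted maximal effect; plate controls were DMSO cells for no effect and cell-free wells for full effect; nearly all actives have a fitted effect of over 45% in size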
* = called active by the depositor; i = inactive; ? = inconclusive; . = no result given; ! = repeats disagree; [ ] = dose if it differs, or a comment. Most compounds without a hit are left out; they make up all but 3% or so of the library. Unless noted, the call rests on the fitted dose curve; in most records, active means well fitted curve in the direction sought with a large enough effect; inconclusive means small, poorly fitted or top-dose-only effect, or another doubt; inactive means no such curve, though single readings can be large; an effect the other way counts as inactive or inconclusive.

SMILES	IP6K1 inh	KDM5B inhibitor	HEK293 viab	SNCA expr inh
COc1ccc(CC(=O)NC2CCN(C(=O)c3ccc(-c4ccccc4OC)cc3)CC2)cc1	3.6	.	-2.4%[12.5 µM]	-9.2%
Cc1cccc(Cn2c(=O)n(CCCCC(=O)NCc3ccc4c(c3)OCO4)c(=O)c3ccccc32)c1	1.5	i	0.9%	-29.5%
CNC(=O)[C@H]1C[C@]2(CCCCN(CCO)C2=O)N(C(=O)Cc2ccc(F)cc2)[C@H]1c1ccco1	-8.9	.	.	.
Cc1cc(O)c(C)c(C)c1O	12.7	i	-26.3%[23.9 µM]	-0.3%[25.6 µM]
Cc1nn(-c2ccccc2)c2c1C(C)N(C1CCN(C(=O)Cc3ccc(F)cc3)CC1)C2=O (stereo unspecified)	-16.7	.	.	.
CN(C)c1ccc(-c2nnnn2[C@H]2CO[C@H]3[C@@H]2OC[C@@H]3NS(=O)(=O)c2ccc3ccccc3c2)cc1	6.5	22.4µM*	0.4%	-4.7%
COCCN(CC1CC1)C(=O)c1ccc2nc(-c3ccc(F)cc3)cn2c1	17.4	25.1µM*	0.0%	24.2%
CNC(=O)c1cc(C2CC2)nc2c1c(C1CCCN(C(=O)Cc3ccc(F)cc3)C1)nn2C (stereo unspecified)	-3.7	.	.	.
Cc1cccc(-c2nc(Nc3ccc(C(=O)O)cc3)c3ccccc3n2)c1	.	i	.	.
COc1ccc(CN(Cc2ccco2)c2cnc(S(C)(=O)=O)nc2C(=O)Nc2ccc(C)c(C)c2)cc1	24.4	i	14.7%	-2.1%
COC(=O)CNC(=O)c1nc(C(C)(C)C)c2cnccn12	-6.2	112µM*	2.9%[87.6 µM]	4.0%[87.6 µM]
COc1ccc(CC(=O)N2C[C@@H](CO)[C@@H]3Oc4ccccc4[C@@H]32)cc1	20.3	.	.	.
c1csc(-c2ccnc(N[C@H]3CO[C@H]4[C@@H]3OC[C@@H]4NCC3CCCCC3)n2)c1	6.2	39.8µM*	?	?
COc1cccc(-c2nc3cnccn3c2NCCC(=O)Nc2ccc(F)cc2C)c1	18.5	28.2µM*	?	12.5%
CC(C)c1noc(-c2ccn3c(CNC(=O)c4ccc(N(C)C)cc4)nnc3c2)n1	-11.9	22.4µM*	?	-9.9%
CCCOc1nccnc1NC1CCN(C(=O)c2ccncc2)CC1	-0.9	28.2µM*	5.6%	-29.8%
O=C(NCc1ccccc1)O[C@@H]1CO[C@H]2[C@@H]1OC[C@@H]2Nc1nccc(-c2ccc3c(c2)OCO3)n1	-4.6	?	-16.8%	?
CC1(C(=O)NCc2cccnc2)CCc2cnc(NCc3ccccc3)nc21 (stereo unspecified)	0.9	31.6µM*	-7.5%[87.6 µM]	?
COc1cccc(CCNC(=O)c2c(C)noc2-c2ccco2)c1	11.1	i	-17.7%	-5.8%
Cc1ccc(-c2ccc(CCC(=O)N[C@@H]3CCOC[C@H]3OCC(=O)O)o2)cc1	-9.4	28.2µM*	4.2%	-12.2%
CC(C)c1nc(CNC(=O)c2ccc(NC3CCCCC3)nc2)no1	16.0	22.4µM*	-25.0%	-8.3%
CN1CCN(C(=O)CCC[C@@H]2[C@H]3CCCN4CCC[C@@H](CN2Cc2ccccc2)[C@@H]34)CC1	-7.1	31.6µM*	-18.8%	10.2%
CC(C)CNC(=O)c1ccc2c(c1)C1(CCN(C)C1)CN2CC1CCOCC1 (stereo unspecified)	-10.7	35.5µM*	13.1%[87.6 µM]	-5.2%[87.6 µM]
CCOC(=O)C1(Cc2ccc(F)cc2)CCCN(C(=O)c2cc3nc(C)cc(C)n3n2)C1 (stereo unspecified)	6.2	31.6µM*	-4.1%	71.9%
CCN(CC)c1ccc(C(=O)NCc2nnc3cc(-c4nc(C(C)C)no4)ccn23)cc1	2.7	?	-17.0%	2.8%
SMILES	IP6K1 inh	KDM5B inhibitor	HEK293 viab	SNCA expr inh
CN(C)c1ccc(-c2ccnc(N[C@H]3CO[C@H]4[C@@H]3OC[C@H]4OC(=O)NCc3ccccc3)n2)cc1	2.9	28.2µM*	-6.4%	-22.0%
O=C(NC1CCCCCC1)c1nc2sccn2c1-c1cccnc1	26.7	.	-15.7%	-6.7%
COc1ccccc1N1CCN(C(=O)c2c3c(nc4ccccc24)C(=O)N(C2CCCCC2)C3)CC1	-0.3	i	-8.4%	17.8%
O=C(NCc1cccc(C(F)(F)F)c1)c1ccc2nc(-c3ccccn3)oc2c1	-2.2	.	-1.3%	34.0%
COc1cccc(-c2nc3cnccn3c2NCCC(=O)N2CCN(C)CC2)c1	13.4	28.2µM*	?	-4.2%
COc1cccc(CN2CCCOCCNC(=O)CC2)c1OC	-6.6	i	0.4%	-15.5%
COCCN[C@@H]1C[C@@H]2c3[nH]c4ccccc4c3C[C@@H](C(=O)OC)N2[C@H](c2ccc(C(F)(F)F)cc2)C1	-7.3	?	-0.8%	-4.6%
Clc1ccc(Nc2cnc3ccc(-c4ccccc4)nn23)nc1	-24.5	i	19.5%[87.6 µM]	46.5%[87.6 µM]
COc1cccc(-c2ccc(C(=O)N3CCC(N[S+](=O)([O-])CCC(F)(F)F)CC3)cc2)c1	3.9	.	1.8%[12.5 µM]	-18.0%
COc1ccc(Nc2c(-c3cccc(O)c3)nc3cnccn23)cc1	-7.4	i	-9.9%	7.8%
Cn1ncc2c(C(=O)NCc3cccc(F)c3)cc(-c3ccc(C(F)(F)F)cc3)nc21	-8.4	.	.	.
CCN(CC)c1cc(CCC(=O)NCCCN2CCOCC2)ccn1	-7.1	25.1µM*	-5.0%	-5.6%
Cc1cc(C)c(CNC(=O)c2cc(-c3cnn(C)c3C)cc3c2OCCN3C)c(=O)[nH]1	-19.5	31.6µM*	-3.1%[87.6 µM]	1.0%[87.6 µM]
COc1ccc(Cc2nc3nccc(-c4cc(OC)c(OC)c(OC)c4)n3n2)cc1	0.8	14.1µM*	-2.0%	1.6%
CNC(=O)c1cc(-c2ccncc2)cc2c1OCCN2Cc1cccnc1	-17.3	i	-7.1%[87.6 µM]	-9.5%[87.6 µM]
Cn1ncc2c(C(=O)NC3CCOCC3)cc(-c3ccc(F)cc3)nc21	1.6	.	.	.
N#Cc1cccc(NC(=O)N[C@H]2CO[C@H]3[C@@H]2OC[C@@H]3Nc2nccc(-c3cccs3)n2)c1	4.1	i	-1.9%	5.0%
CCCn1cc(C(=O)NCC2COc3cc(OC)ccc3C2)c(C)n1 (stereo unspecified)	-1.0	i	-5.3%	?
CC(C)CNC(=O)c1cn2cc(-c3cccnc3)sc2n1	6.5	.	0.7%[87.6 µM]	93.7%[87.6 µM]
COc1cc(Cl)c(C)cc1NC(=O)Cn1ccn2nc(-c3ccccc3)c(CO)c2c1=O	10.0	15.8µM*	3.5%	-1.6%
COc1ccccc1-c1cccc(CN2CCCC(C(=O)NCC(F)(F)F)C2)c1 (stereo unspecified)	-3.2	.	-1.1%	-16.4%
